High-throughput results (PubChem)
Shown are actives, neighbours in structure and some others; about 14% of the full set was active somewhere.
HCMV inh: blocks human cytomegalovirus replication | HFF cells, HCMV-luciferase reporter, 72 h; active compounds read low | activity change, negative = inhibition, % at 57.5 µM | 410,000 compounds, 4.5% hits; in the data active means activity change below about -60%; inconclusive means no clear call, values can overlap the other calls; inactive means above about -39%
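Two-dose cell screen: HFF monolayers treated with compounds and infected with luciferase-expressing HCMV at 1 PFU/cell, 72 h at 37C, then lysed for luciferase measurement.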
Pf growth 48h: P. falciparum growth inhibition at 48 hours (one generation); P. falciparum luciferase growth in erythrocytes, 48 h; Potency, µM (highest dose often 28.7 µM), for inactives: at the highest dose activity change, negative = inhibition, most hits filed as inhibitors; 310,000 compounds, 5.9% hits; further: potency means the concentration at half of the fitted maximal effect
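Compounds are pin-transferred into medium, infected erythrocytes (2% hematocrit, 0.1% parasitemia final) are added, and plates sit one parasite generation at 37 C in 5% CO2. Detection reagent is then added and luminescence measured.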
Marburg entry inh: Marburg virus entry inhibition | Potency, µM (highest dose often 37.8 µM), for the others: top-dose activity change, negative = inhibition, usual class: inhibitors | 300,000 compounds, 1.8% hits | Marburg virus pseudotyped entry inhibition, cell reporter; calls by dose curve; tested in HEK293 cells; further: potency means the concentration at half of the fitted maximal effect
Lassa entry inh: inhibitors of Lassa virus binding or cell entry. Lassa virus pseudotype entry inhibition, cell reporter. Potency, µM (series often up to 37.9 µM), for the others: at the top dose activity change, negative = inhibition, usual class: inhibitors. 300,000 compounds, 1.2% hits. AID 540256; calls by dose curve; tested in HEK293 cells; further: potency means the concentration at half of the fitted maximal effect; nearly all actives have a fitted effect of over 50% in size
HCV inh: blocks hepatitis C virus; Huh7.5.1 HCVcc-Cre infection, luciferase reporter, 44 h; Potency, µM (titrated, usually from 41.8 µM), for inactives: at the highest dose activity change, negative = inhibition, most hits filed as inhibitors; 340,000 compounds, 3.4% hits; further: potency means the concentration at half of the fitted maximal effect
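Infectious HCVcc-Cre (~0.5 moi) was added to cells just after compound, with cells seeded 4 h earlier at 1,000 per well. Luciferase activity after 44 h culture reported infection; substrate was incubated 15 min at room temperature before reading.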
Pf growth 96h: inhibits malaria parasite growth, 96 h; P. falciparum luciferase reporter growth, 96 h; Potency, µM (doses to about 28.7 µM), for the others: top-dose activity change, negative = inhibition, most hits filed as inhibitors; 320,000 compounds, 6.9% hits; further: potency means the concentration at half of the fitted maximal effect
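Two parasite generations (96 h, 37 C, 5% CO2) of compound exposure in infected erythrocytes (0.05% parasitemia, 2% hematocrit). Luciferase-reporter P. falciparum; decreased luminescence indicates inhibited growth, aimed at apicoplast-acting delayed death.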
Active calls of the source: *; ? = inconclusive; nt = no result given; ! = not active in a repeat; [ ] = remark or other dose. Unless noted, the call rests on the fitted dose curve; in most records, active means well fitted inhibition curve with a large enough effect; inconclusive means small, poorly fitted or top-dose-only effect, or another doubt; inactive means no such curve, though single readings can be large or run the other way. On the % scale 0 is the no-effect control and ±100 the full control effect.

SMILES | HCMV inh | Pf growth 48h | Marburg entry inh | Lassa entry inh | HCV inh | Pf growth 96h
O=C(COC(=O)c1cc(S(=O)(=O)N2CCOCC2)ccc1F)Nc1ccc(Cl)cn1 | -1 | 24% | nt | nt | -1% | 4%
O=C(CCl)N1c2ccccc2Oc2ccc3ccccc3c21 | ? | nt | ? | 0%[46.1 µM] | ? | nt
C[C@H](NC(=O)OC(C)(C)C)C(=O)N/N=C/C1=Cc2ccccc2OC1 | -78* | 6% | nt | nt | -17% | 93%
CC(C)(C)OC(=O)N1CCC(c2c(C(=O)N3CCCCC3)cnn2-c2ccc(F)cc2F)CC1 | 0 | nt | nt | ? | nt | nt
COc1ccc(NCc2nnc(SCC(=O)NCc3ccccc3)n2-c2ccccc2OC)cc1 | 30 | ? | ? | -4% | ? | -101%
O=S(=O)(Nc1ccc2c(c1)nc1n2CCN(Cc2ccccc2)C1)c1ccccc1 | -96* | 66% | 3% | -9% | 5.6µM* | 39%
Cc1c(C(=O)N2CCN(c3ccc(F)cc3)CC2)sc2nc(-c3ccccc3)cn12 | -5 | 21% | -24% | 12% | 1% | 21%
CCCC(C(=O)NC1CCCC1)N(Cc1ccccc1Cl)C(=O)c1snc(C(N)=O)c1N (stereo not drawn) | ? | ? | 10µM* | 2%[46.1 µM] | -23% | -11%
CCN(CC)CCN(C(=O)c1ccc(CN2CCCCC2)o1)C(C(=O)NC1CCCCC1)c1ccc(F)cc1 (stereo not drawn) | -26 | 84% | 5µM* | 0%[46.1 µM] | ? | 10%
Cc1oc2c(c1C(=O)NCc1ccccc1)CCCC2 | -29 | -16% | 11% | -23% | -11% | 44%
Cn1c(O)c(N=NC(=O)c2cccc(S(=O)(=O)N3CCCCC3)c2)c2ccccc21 | -16 | 10µM* | ? | ? | ? | 7.4µM*
CC(C)C[C@@H](NC(=O)C1CCC(CNC(=O)[C@@H]2CCCN2C(=O)OC(C)(C)C)CC1)C(=O)O (stereo partly drawn) | 1 | 12% | 5%[46.1 µM] | ? | 22% | 7%
Cc1ccc(S(=O)(=O)N2CCN(CN3C(=O)CC4(CCCC4)C3=O)CC2)cc1 | -19 | ? | 14% | -9%[46.1 µM] | -6% | 15%
COc1cc(C)c(N(C(C)=O)c2ccccc2)c(C)c1 | 5 | 5.9µM* | -13% | 13% | 2% | nt
Cc1cc(C)c(NC(=O)Cn2nc(-c3ccncc3)ccc2=O)c(C)c1 | ? | nt | nt | 16%[46.1 µM] | nt | nt
CCc1ccc(NC(=O)Cn2c(=O)nc(-c3ccccc3F)c3cc(Cl)ccc32)cc1 | 29 | nt | nt | -7%[46.1 µM] | nt | nt
CCn1cnc2cc(NCc3nc4ccccc4n3C)ccc21 | 97 | 104% | ? | ? | 7% | 3%
CCn1nc(C)cc1C(=O)Sc1ccc(Cl)cc1Cl | -108* | 13% | 2%[46.1 µM] | 15% | 3% | 24%
NCC1OC(O[C@H]2[C@H](O)[C@@H](OC3C(O)C(N)CC(N)C3OC3OC(CO)C(O)C(O)C3N)O[C@@H]2CO)C(N)C(O)C1O (stereo partly drawn) | nt | nt | 11% | 21% | nt | nt
COc1ccc(/C=C/C(=O)CC(O)(c2ccccc2)C(F)(F)F)cc1 (stereo not drawn) | -100* | 13µM* | ? | ? | -12% | ?
c1ccc(-[n+]2nc(Nc3cccc4ccccc34)sc2-c2c3ccccc3cc3ccccc23)cc1 | nt | 1µM* | nt | nt | 3.5µM* | 0.83µM*
COc1ccc(/C=N/NC(=O)c2ccccc2Cl)cc1CSc1nc2ccccc2s1 | ? | nt | ? | 13µM* | ? | -25%
O=C(CSc1nccc(-c2cccs2)n1)Nc1cccc(Cl)c1 | -25 | 15% | 14%[14.2 µM] | -28% | ? | ?
Cc1ccccc1-c1cc(C(=O)NCc2cccs2)nn1CC1CC(c2cccc([N+](=O)[O-])c2)=NO1 (stereo not drawn) | -6 | 3.3µM* | nt | nt | -29% | 2.1µM*
O=C(COCc1cc(-c2ccc(F)cc2)on1)Nc1cc(Cl)cc(Cl)c1 | 8 | nt | nt | -3%[46.1 µM] | nt | nt
SMILES | HCMV inh | Pf growth 48h | Marburg entry inh | Lassa entry inh | HCV inh | Pf growth 96h
Cc1ccc(S(=O)(=O)N2CCC([C@@H](C#N)c3ccccc3)CC2)cc1 | -17 | nt | nt | nt | nt | nt
CN1CCCC(OC(=O)c2ccc(Cl)cc2)C1 (stereo not drawn) | 43 | -11% | ? | 22%[46.1 µM] | 6% | -6%
COc1ccc(N2CCN(Cc3cc4c(cc3O)CCC4)CC2)cc1 | -30 | 1.7µM* | ? | -15% | ? | nt
CC(Nc1nc(-c2ccc(F)cc2)cs1)c1nc2cc(Cl)c(N3CCCCC3)cc2n1CCCO (stereo not drawn) | -65* | nt | nt | nt | ? | nt
CC(c1ccccc1)N1CC(C(=O)N2CCN(Cc3ccc(C#N)cc3)CC2)CC1=O (stereo not drawn) | -23 | -4% | -18%[46.1 µM] | ? | ? | 1%
Cn1ncc(Cl)c1C(=O)N1CCN(C23CC4CC(CC(C4)C2)C3)CC1 | -77* | 16% | 9% | ? | 23% | 13%
Cc1cscc(C)c1=S | 18 | nt | nt | nt | nt | nt
Cc1[nH]c2ccccc2c1/C=N/O | 4 | 13% | ? | -5% | 4% | 0%
CCC(=O)Nc1ccccc1-c1nc2ccccc2n(Cc2cccc(Br)c2)c1=O | 4 | nt | -3%[46.1 µM] | -1%[46.1 µM] | nt | nt
CCN(CC)S(=O)(=O)c1ccc(NC(=O)c2cc(C(=O)OC)cc([N+](=O)[O-])c2)cc1 | -29 | ? | -3% | -6% | ? | -20%
CN1CCC(N(C)C(=O)c2ccc(Cl)c(S(=O)(=O)N3CCc4ccccc43)c2)CC1 | 1 | nt | nt | nt | ? | nt
O=C(CN1C(=O)/C(=C/c2ccccc2)SC1=S)N1CCN(CCc2ccccn2)CC1 | -90* | 6% | ? | ? | ? | ?
NC(CSCc1cccc(Br)c1)C(=O)O (stereo not drawn) | -65* | 17% | nt | nt | 7% | -18%
COc1ccc(OC)c(Nc2nc(N)nc(CCl)n2)c1 | -99* | ? | -27%[46.1 µM] | ? | 4µM* | ?
O=S(=O)(c1ccc(NC(=S)N/N=C/c2ccc(Oc3ccccc3)cc2)cc1)N1CCOCC1 | -2 | 18% | -2%[46.1 µM] | -2%[46.1 µM] | -16% | 3%
COc1ccc(OC)c(NC(=O)c2cccc(NC(=O)c3ccccc3)c2)c1 | ? | 21% | ? | ? | 10µM* | 223%
Cc1ccccc1CS(=O)(=O)c1ccc(C(=O)N2CCOCC2)cc1[N+](=O)[O-] | ? | ? | nt | nt | ? | 2%
O=C1Nc2ccccc2/C1=C/C(=O)c1cccs1 | -95* | 15% | ? | -15% | ? | nt
O=C(CCOc1ccccc1)N(Cc1cccnc1)c1nc2ccc(F)cc2s1 | 14 | nt | nt | -13%[46.1 µM] | nt | nt
COc1ccccc1N1CCN(C(=O)c2sc3nc(-c4ccccc4)cn3c2C)CC1 | -13 | ? | ? | -3% | 11µM*! | -5%
CCc1ccc(S(=O)(=O)N(C(=O)c2ccncc2)c2ccc(OC(=O)c3ccncc3)cc2)cc1 | ? | 2% | ? | -3% | -6% | ?
